Experimental data from PubChem BioAssay (Tox21).
Records with an inconclusive call do not appear. Calls of active or inactive are those of the source. Unless noted, calls follow the shape of the dose curve; as a rule, active = well fitted curve in the direction sought with a large enough effect in the repeat runs; inconclusive = weak or mixed curves; inactive = no such curve, though single readings can be large; an effect the other way counts as inactive or inconclusive.

Assays:
[1] = qHTS assay to identify small molecule agonists of the sonic hedgehog signaling (Shh) pathway - cell viability counter screen (AID 1259366); also: nearly all actives have a fitted effect of over 50% in size
In short: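 Fluorescence from CellTiter-Fluor reports live cells in this counter screen. NIH/3T3-derived Gli1-Luc reporter cells receive test compounds for 24hr at 37C; reagent goes in at 23hr.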

[2] = qHTS assay to identify small molecule antagonists of the sonic hedgehog signaling (Shh) pathway - cell viability counter screen (AID 1259367); also: nearly all actives have a fitted effect of over 55% in size
In short: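 CellTiter-Fluor signal in conditioned medium-stimulated 3T3 Gli1-Luc cells, 23 hr compound exposure, 37C.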

[3] = qHTS assay to identify small molecule agonists of the sonic hedgehog signaling (Shh) pathway (AID 1259368; calls by dose curve;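 also: NIH/3T3-derived 3T3Gli1-Luc cells carrying a stable Gli1-driven firefly luciferase reporter; series mostly up to about 92 µM; nearly all actives have a fitted effect of over 15% in size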)
In short: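 Luminescence was read after 30 min at room temperature with luciferase reagent. Before that, 3T3Gli1-Luc cells (NIH/3T3 clone, stable Gli1-Luc reporter; 2,000/well) were exposed to compounds for 24 hr at 37C, 5% CO2, compounds being added 4 hr post-plating.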

[4] = target: Estrogen receptor beta (Homo sapiens) (UniProt Q92731); experiment: qHTS assay to identify small molecule agonists of the estrogen receptor beta (ER-beta) signaling pathway (AID 1259377; active = well fitted activation curve with a large enough effect in the signal ratio in the repeat runs, not every such curve was filed as active; the % refers to the signal ratio)
In short: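 Screening used GripTite ER-beta-UAS-bla cells held in 2% charcoal-stripped FBS medium. After overnight (16 hr) compound incubation at 37C, beta-lactamase activity was detected with a FRET substrate by fluorescence.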

[5] = qHTS assay to identify small molecule agonists of the androgen receptor (AR) signaling pathway in the presence of an antagonist - cell viability counter screen (AID 1259379);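 also: MDA-kb2 human breast cancer cells carrying an MMTV luciferase reporter; series mostly up to about 92 µM; nearly all actives have a fitted effect of over 25% in size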
In short: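 Cytotoxicity counter-screen run in the same wells as the nilutamide-challenged (3.0 µM final) AR agonist assay in MDA-kb2 cells. Compounds tested at 15 concentrations for 16 h, 37 °C without CO2; CellTiter-Fluor fluorescence read.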

[6] = qHTS assay to identify small molecule agonists of the estrogen receptor beta (ER-beta) signaling pathway - cell viability counter screen (AID 1259380); also: nearly all actives have a fitted effect of over 30% in size
In short: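 Cell viability counter screen: CellTiter-Glo luminescence (30 min, room temperature) measured in the same wells as the beta-lactamase readout, after 16 hr compound exposure at 37C of ER-beta-bla HEK293T cells in 2% charcoal-stripped FBS medium.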

[7] = qHTS assay to identify small molecule antagonists of the estrogen receptor beta (ER-beta) signaling pathway - cell viability counter screen (AID 1259382);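 also: HEK293T cells carrying ER-beta-UAS-bla reporter stimulated with estradiol; series mostly up to about 92 µM; nearly all actives have a fitted effect of over 55% in size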
In short: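 Cytotoxicity was measured in the same wells by CellTiter-Glo luminescence after 30 min at room temperature. Cells were ER-beta-bla HEK293T in charcoal-stripped serum, given compound together with 1 nM E2 and incubated 16 h at 37C.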

[8] = target: Estrogen receptor (Homo sapiens) (UniProt P03372); experiment: qHTS assay to identify small molecule agonists of the estrogen receptor alpha (ER-alpha) signaling pathway in the presence of an antagonist (AID 1259383; calls by dose curve; also: top concentration of the series differs between compounds; nearly all actives have a fitted effect of over 15% in size)
In short: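 Agonist-mode confirmation run in the presence of 10.0nM (final) ICI-182,780 antagonist. The reporter was ERE-driven luciferase in VM7Luc4E2 cells, grown in charcoal-stripped serum. Cells were exposed to 15-concentration compound series for 22hr, then ONE-Glo luminescence was read.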

[9] = qHTS assay to identify small molecule agonists of the estrogen receptor alpha (ER-alpha) signaling pathway in the presence of an antagonist - cell viability counter screen (AID 1259386); also: series mostly up to about 92 µM; nearly all actives have a fitted effect of over 30% in size
In short: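 Compounds tested at 15 concentrations for 22 h at 37C alongside 10.0nM (final) ICI-182,780 antagonist, in VM7Luc4E2 cells grown in phenol red-free, charcoal-stripped medium. Viability read by CellTiter-Fluor fluorescence after 1 h reagent incubation.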

[10] = target: Progesterone receptor (Homo sapiens) (UniProt P06401); experiment: qHTS assay to identify small molecule agonists of the progesterone receptor (PR) signaling pathway (AID 1346784; calls by dose curve; also: nearly all actives have a fitted effect of over 30% in size)
In short: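 Seed PR-UAS-bla HEK 293T cells (2% charcoal-stripped FBS), incubate 6 hr at 37C; add compounds in DMSO, 16 hr at 37C; add LiveBLAzer B/G substrate, 2 hr RT; read fluorescence intensity.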

[11] = target: Progesterone receptor (Homo sapiens) (UniProt P06401); experiment: qHTS assay to identify small molecule antagonists of the progesterone receptor (PR) signaling pathway (AID 1346795; active = well fitted inhibition curve with a large enough effect in the signal ratio in the repeat runs, not every such curve was filed as active; the % refers to the signal ratio)
In short: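 Screening used a GripTite HEK293T line with PR-responsive UAS-beta-lactamase. Cells were challenged with compound in the presence of 1 nM R5020 final for 16 hr at 37C; B/G FRET substrate, 2 hr room temperature, fluorescence.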

[12] = qHTS assay to identify small molecule antagonists of the progesterone receptor (PR) signaling pathway - cell viability counter screen (AID 1346798); also: series mostly up to about 92 µM; nearly all actives have a fitted effect of over 50% in size
In short: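 Measures cytotoxicity in parallel with the PR antagonist reporter read: HEK293T PR-UAS-bla cells get compound and R5020 for 16 hr, and remaining viable cells are quantified by CellTiter-Glo luminescence.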

[13] = qHTS assay to identify small molecule agonists of the progesterone receptor (PR) signaling pathway - cell viability counter screen (AID 1346799; calls by dose curve; also: nearly all actives have a fitted effect of over 45% in size)
In short: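 Using the same plates as the PR reporter screen, HEK293T PR-UAS-bla cells received compounds for 16 hr at 37C and were then lysed with CellTiter-Glo; luminescence was read 30 min later at room temperature.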

[14] = qHTS assay to identify small molecule antagonists of the TGF-beta/Smad signaling pathway - cell viability counter screen (AID 1346824); also: nearly all actives have a fitted effect of over 50% in size
In short: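 Cytotoxicity counter-screen run in the same wells as the beta-lactamase Smad reporter read: CellTiter-Glo luminescence after 30 min at room temperature. HEK 293T SBE-bla cells had 5 hr compound exposure at 37 C with TGF-beta1 (0.25 ng/mL stock).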

[15] = qHTS assay to identify small molecule agonists of the TGF-beta/Smad signaling pathway - cell viability counter screen (AID 1346829); also: top concentration of the series differs between compounds; nearly all actives have a fitted effect of over 45% in size
In short: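 Compound-treated SBE-bla HEK 293T cells (5 hr, 37 C) were assessed for viability with CellTiter-Glo in parallel with the reporter read.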

[16] = qHTS assay to identify small molecule antagonists of the sonic hedgehog signaling (Shh) pathway (AID 1259369; calls by dose curve; also: nearly all actives have a fitted effect of over 45% in size)
In short: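 Antagonist mode: compound added to 3T3 Gli1-Luc cells followed by conditioned-medium stimulation, 24 h at 37 C, 5% CO2. Inhibition taken as loss of Gli1-driven luciferase luminescence.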

[17] = target: Estrogen receptor beta (Homo sapiens) (UniProt Q92731); experiment: qHTS assay to identify small molecule antagonists of the estrogen receptor beta (ER-beta) signaling pathway (AID 1259378; active = well fitted inhibition curve with a large enough effect in the signal ratio in the repeat runs, not every such curve was filed as active; the % refers to the signal ratio)
In short: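 Antagonist mode: compounds added to beta-lactamase reporter HEK293T ER-beta-UAS cells stimulated with E2 (1nM final), 16 hr at 37C. LiveBLAzer B/G FRET substrate, 2 hours room temperature, fluorescence read-out.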

[18] = qHTS assay to identify small molecule agonists or antagonists of the thyroid stimulating hormone receptor (TSHR) signaling pathway - wild type cell line counter screen (AID 1259384; calls by dose curve)
In short: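 Counter screen in untransfected Hek293: compounds (15-point titration, triplicate) plus phosphodiesterase inhibitor Ro20-1724 added after 18 h plating; 30 min RT. Intracellular cAMP via competitive d2/cryptate immunoassay, 1 h incubation.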

[19] = target: Thyrotropin receptor (Homo sapiens) (UniProt P16473); experiment: qHTS assay to identify small molecule antagonists of the thyroid stimulating hormone receptor (TSHR) signaling pathway (AID 1259385; calls by dose curve; also: nearly all actives have a fitted effect of over 20% in size)
In short: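 Antagonist mode: compound-treated TSHR-expressing HEK293 cells were stimulated with 1.5 ng/mL TSH (final) in presence of Ro20-1724 for 30 min at RT. HTRF cAMP detection after 1 h; each compound tested at 15 concentrations, triplicate.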

[20] = target: Androgen receptor (Homo sapiens) (UniProt P10275); experiment: qHTS assay to identify small molecule agonists of the androgen receptor (AR) signaling pathway in the presence of an antagonist (AID 1259381; calls by dose curve; also: nearly all actives have a fitted effect of over 15% in size)
In short: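 Agonist-mode confirmation run against 3.0 uM final nilutamide: compounds titrated at 15 concentrations onto MDA-kb2 MMTV-luciferase reporter cells. Luminescence measured with ONE-Glo following 16 hr incubation, 37C, 0% CO2.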
% is scaled to controls: 0 for no effect and ±100 for the full control effect.

Chain of Estrogen receptor beta (Homo sapiens) (Q92731 whole entry, looked up): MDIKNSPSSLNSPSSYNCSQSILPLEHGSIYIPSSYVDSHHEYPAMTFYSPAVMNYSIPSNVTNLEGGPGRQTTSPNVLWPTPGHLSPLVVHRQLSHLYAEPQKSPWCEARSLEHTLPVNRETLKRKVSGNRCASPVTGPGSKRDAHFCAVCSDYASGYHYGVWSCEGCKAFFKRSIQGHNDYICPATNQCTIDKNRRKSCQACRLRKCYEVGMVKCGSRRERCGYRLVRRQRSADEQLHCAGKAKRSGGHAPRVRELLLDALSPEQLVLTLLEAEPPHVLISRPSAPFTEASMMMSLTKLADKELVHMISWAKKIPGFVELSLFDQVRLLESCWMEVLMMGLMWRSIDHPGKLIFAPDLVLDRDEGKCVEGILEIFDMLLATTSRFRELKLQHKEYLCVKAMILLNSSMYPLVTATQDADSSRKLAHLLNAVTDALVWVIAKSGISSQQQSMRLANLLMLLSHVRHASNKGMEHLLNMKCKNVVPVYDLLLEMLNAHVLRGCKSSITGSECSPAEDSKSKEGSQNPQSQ
Chain of Estrogen receptor (Homo sapiens) (P03372 whole entry, looked up): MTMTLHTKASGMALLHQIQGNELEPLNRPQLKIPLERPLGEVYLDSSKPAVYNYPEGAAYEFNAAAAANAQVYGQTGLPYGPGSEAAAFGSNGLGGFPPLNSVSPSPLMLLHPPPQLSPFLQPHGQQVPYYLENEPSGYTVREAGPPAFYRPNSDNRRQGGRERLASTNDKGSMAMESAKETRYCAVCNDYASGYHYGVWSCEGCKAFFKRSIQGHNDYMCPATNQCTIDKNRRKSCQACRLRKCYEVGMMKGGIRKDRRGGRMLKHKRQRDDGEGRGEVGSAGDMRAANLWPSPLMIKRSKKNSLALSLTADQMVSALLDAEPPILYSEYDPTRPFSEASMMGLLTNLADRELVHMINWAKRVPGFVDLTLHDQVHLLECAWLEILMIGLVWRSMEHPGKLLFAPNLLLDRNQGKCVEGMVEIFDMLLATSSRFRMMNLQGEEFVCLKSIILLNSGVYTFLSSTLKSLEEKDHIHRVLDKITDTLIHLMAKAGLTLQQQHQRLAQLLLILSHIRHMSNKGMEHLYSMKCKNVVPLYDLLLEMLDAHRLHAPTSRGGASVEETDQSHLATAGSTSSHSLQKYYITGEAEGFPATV
Chain of Androgen receptor (Homo sapiens) (P10275 whole entry, looked up): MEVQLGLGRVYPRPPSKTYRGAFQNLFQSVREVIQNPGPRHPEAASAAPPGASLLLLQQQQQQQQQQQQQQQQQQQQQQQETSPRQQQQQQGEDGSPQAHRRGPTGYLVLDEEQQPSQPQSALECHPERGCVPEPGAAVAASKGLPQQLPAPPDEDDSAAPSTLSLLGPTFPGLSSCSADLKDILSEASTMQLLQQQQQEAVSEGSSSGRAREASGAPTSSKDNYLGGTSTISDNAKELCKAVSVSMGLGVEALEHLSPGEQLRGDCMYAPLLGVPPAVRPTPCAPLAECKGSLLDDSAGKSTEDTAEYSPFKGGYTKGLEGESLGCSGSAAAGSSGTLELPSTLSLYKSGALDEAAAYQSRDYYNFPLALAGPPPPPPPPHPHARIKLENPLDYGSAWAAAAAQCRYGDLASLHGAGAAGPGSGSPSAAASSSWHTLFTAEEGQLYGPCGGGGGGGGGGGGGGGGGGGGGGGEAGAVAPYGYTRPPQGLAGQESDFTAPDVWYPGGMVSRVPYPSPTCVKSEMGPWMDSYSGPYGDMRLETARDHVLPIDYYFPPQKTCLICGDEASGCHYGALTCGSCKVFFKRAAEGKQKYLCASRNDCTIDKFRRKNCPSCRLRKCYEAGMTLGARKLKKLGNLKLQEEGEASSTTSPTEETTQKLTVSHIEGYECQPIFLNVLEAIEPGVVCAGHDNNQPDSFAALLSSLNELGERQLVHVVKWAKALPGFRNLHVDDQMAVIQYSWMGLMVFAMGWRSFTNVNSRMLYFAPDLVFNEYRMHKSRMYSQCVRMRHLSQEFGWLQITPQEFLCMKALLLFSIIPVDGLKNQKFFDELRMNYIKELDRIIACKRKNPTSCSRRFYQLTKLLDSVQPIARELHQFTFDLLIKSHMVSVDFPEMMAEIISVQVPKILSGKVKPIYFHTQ
Chain of Progesterone receptor (Homo sapiens) (P06401 whole entry, looked up): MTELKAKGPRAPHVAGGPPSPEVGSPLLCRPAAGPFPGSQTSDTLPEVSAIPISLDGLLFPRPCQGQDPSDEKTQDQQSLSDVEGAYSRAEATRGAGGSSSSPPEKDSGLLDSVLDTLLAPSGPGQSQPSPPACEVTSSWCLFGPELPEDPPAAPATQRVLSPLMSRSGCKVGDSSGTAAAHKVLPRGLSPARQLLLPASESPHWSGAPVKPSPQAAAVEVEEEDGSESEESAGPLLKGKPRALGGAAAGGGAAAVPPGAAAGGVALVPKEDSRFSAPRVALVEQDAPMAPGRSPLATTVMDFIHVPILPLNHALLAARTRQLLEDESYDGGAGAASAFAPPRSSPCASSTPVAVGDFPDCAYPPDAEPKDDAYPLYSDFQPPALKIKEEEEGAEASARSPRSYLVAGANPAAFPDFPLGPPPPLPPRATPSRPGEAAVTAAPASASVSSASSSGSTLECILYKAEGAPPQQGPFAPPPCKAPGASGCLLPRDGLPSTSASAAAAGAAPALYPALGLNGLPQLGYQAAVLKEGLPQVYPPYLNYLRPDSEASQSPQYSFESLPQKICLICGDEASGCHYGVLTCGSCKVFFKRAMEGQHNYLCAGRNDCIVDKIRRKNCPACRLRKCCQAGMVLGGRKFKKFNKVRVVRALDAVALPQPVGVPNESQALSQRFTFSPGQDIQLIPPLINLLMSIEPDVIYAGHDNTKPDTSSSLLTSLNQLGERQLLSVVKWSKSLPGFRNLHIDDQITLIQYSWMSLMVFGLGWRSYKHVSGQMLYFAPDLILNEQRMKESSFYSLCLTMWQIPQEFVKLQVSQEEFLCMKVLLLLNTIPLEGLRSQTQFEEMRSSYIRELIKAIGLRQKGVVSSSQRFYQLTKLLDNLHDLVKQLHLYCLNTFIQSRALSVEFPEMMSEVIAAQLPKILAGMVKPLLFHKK
Chain of Thyrotropin receptor (Homo sapiens) (P16473 whole entry, looked up): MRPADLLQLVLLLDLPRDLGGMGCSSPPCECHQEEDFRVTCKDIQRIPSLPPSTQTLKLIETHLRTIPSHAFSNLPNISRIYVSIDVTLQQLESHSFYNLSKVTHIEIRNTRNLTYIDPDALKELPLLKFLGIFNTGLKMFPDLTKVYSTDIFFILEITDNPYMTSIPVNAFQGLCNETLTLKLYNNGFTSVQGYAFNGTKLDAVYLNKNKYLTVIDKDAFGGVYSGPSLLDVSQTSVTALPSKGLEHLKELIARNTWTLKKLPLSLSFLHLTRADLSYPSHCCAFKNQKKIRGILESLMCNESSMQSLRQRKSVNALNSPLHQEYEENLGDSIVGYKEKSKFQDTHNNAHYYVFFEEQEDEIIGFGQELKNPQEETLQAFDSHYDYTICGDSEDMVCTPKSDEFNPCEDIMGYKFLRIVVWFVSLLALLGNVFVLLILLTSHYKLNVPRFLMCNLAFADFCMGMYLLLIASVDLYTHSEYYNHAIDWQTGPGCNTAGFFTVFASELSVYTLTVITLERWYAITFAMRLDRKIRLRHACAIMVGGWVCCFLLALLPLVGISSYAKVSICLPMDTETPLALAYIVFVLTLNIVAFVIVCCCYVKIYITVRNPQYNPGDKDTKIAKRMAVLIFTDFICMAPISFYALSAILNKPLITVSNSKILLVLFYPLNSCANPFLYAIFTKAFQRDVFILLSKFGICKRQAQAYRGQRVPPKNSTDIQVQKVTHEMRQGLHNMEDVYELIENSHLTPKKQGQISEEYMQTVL

Cc1ccccc1C
inactive: Potency [1] | Potency [2] | outcome [3] | Potency [4] | Potency [5] | outcome [6] | outcome [7] | outcome [8] | Potency [9] | Potency [10] | Potency [11] | Potency [12] | Potency [13] | outcome [14] | outcome [15]

CC(C)(C)c1ccc(C=O)cc1
inactive: Potency [2] | outcome [3] | Potency [16] | Potency [4] | outcome [17] | Potency [5] | outcome [6] | outcome [7] | outcome [8] | outcome [18] | outcome [19] | Potency [9] | Potency [10] | Potency [11] | Potency [12] | Potency [13] | outcome [14] | outcome [15]

CCC1COC(=O)O1 (stereo not drawn)
inactive: Potency [1] | Potency [2] | outcome [3] | Potency [5] | outcome [7] | outcome [8] | outcome [18] | outcome [19] | Potency [9] | Potency [10] | Potency [11] | Potency [12] | Potency [13] | outcome [14] | outcome [15]

OC[C@@H](O)[C@H](O)[C@@H](O)[C@@H](O)CO
inactive: Potency [1] | Potency [2] | outcome [3] | Potency [5] | outcome [7] | outcome [8] | outcome [18] | outcome [19] | Potency [9] | Potency [10] | Potency [12] | Potency [13] | outcome [14] | outcome [15]

CCCCCCCCCCCCCCCCI
inactive: viability change, negative = cytotoxic [1] 5% [at 19 µM] | viability change, negative = cytotoxic [2] -1.6% [at 19 µM] | activity change [3] -0.0263% [at 18.9 µM] | activation [4] 0.348% [at 19 µM] | activity change, negative = cytotoxicity [5] -1.43% [at 19 µM] | activity change, negative = cytotoxicity [6] -6.04% [at 19 µM] | activation [20] 0.857% [at 19 µM] | activity change, negative = cytotoxicity [7] -0.0745% [at 19 µM] | cAMP activity change [18] 5% [at 18.9 µM] | activity change, negative = inhibition [19] -4.61% [at 19 µM] | activity change, negative = cytotoxicity [9] -3.61% [at 19 µM] | activation [10] 0.0661% [at 19 µM] | activity change, negative = inhibition [11] -3.13% [at 18.9 µM] | activity change, negative = cytotoxicity [12] 17.5% [at 18.9 µM] | activity change, negative = cytotoxicity [13] -9.05% [at 19 µM] | viability change, negative = cytotoxic [14] -2.44% [at 15.8 µM] | activity change, negative = cytotoxicity [15] 0.0425% [at 15.8 µM]

Nc1ccnc(=O)[nH]1
inactive: Potency [2] | outcome [3] | Potency [16] | Potency [4] | outcome [17] | Potency [5] | outcome [6] | outcome [20] | outcome [7] | outcome [8] | outcome [18] | outcome [19] | Potency [10] | Potency [11] | Potency [12] | Potency [13] | outcome [15]

CC(=O)OCCCc1ccccc1
inactive: Potency [2] | outcome [3] | Potency [16] | Potency [4] | outcome [6] | outcome [7] | outcome [18] | outcome [19] | Potency [9] | Potency [10] | Potency [11] | Potency [12] | Potency [13] | outcome [14] | outcome [15]

N#CCCOCCOCCC#N
inactive: Potency [2] | outcome [3] | Potency [16] | Potency [4] | outcome [17] | outcome [6] | outcome [7] | outcome [8] | outcome [18] | outcome [19] | Potency [9] | Potency [10] | Potency [11] | Potency [12] | Potency [13] | outcome [14] | outcome [15]

CC(C)CCC(=O)CCC(C)C
inactive: Potency [2] | outcome [3] | Potency [16] | Potency [4] | Potency [5] | outcome [6] | outcome [7] | outcome [8] | outcome [18] | outcome [19] | Potency [9] | Potency [10] | Potency [11] | Potency [12] | Potency [13] | outcome [14] | outcome [15]

COCC(=O)Nc1c(I)c(C(=O)NCC(O)CO)c(I)c(C(=O)N(C)CC(O)CO)c1I (stereo not drawn)
inactive: Potency [2] | outcome [3] | Potency [16] | Potency [4] | outcome [17] | Potency [5] | outcome [20] | outcome [7] | outcome [8] | outcome [18] | outcome [19] | Potency [10] | Potency [11] | Potency [12] | Potency [13] | outcome [14] | outcome [15]

C=CCCCCCCCCCCC
inactive: viability change, negative = cytotoxic [2] 2.53% [at 8.39 µM] | activity change [3] 0.0597% [at 8.39 µM] | activity change, negative = inhibition [16] -3.37% [at 8.39 µM] | activity change, negative = cytotoxicity [5] 0.376% [at 8.39 µM] | activity change, negative = cytotoxicity [6] -6.43% [at 8.39 µM] | activation [20] 2.68% [at 8.39 µM] | activity change, negative = cytotoxicity [7] 4.44% [at 8.39 µM] | activation [8] 0.334% [at 8.39 µM] | cAMP activity change [18] 1.9% [at 8.39 µM] | activity change, negative = inhibition [19] 3.13% [at 8.39 µM] | activity change, negative = cytotoxicity [9] -2.37% [at 8.39 µM] | activation [10] -0.805% [at 8.39 µM] | activity change, negative = inhibition [11] 5.07% [at 8.39 µM] | activity change, negative = cytotoxicity [13] -1.19% [at 8.39 µM] | viability change, negative = cytotoxic [14] 12.5% [at 6.97 µM] | activity change, negative = cytotoxicity [15] -3.69% [at 6.97 µM]
